# Bioassay records as filed in PubChem.
# TrxR1 inh: qHTS Assay for Inhibitors of Mammalian Selenoprotein Thioredoxin Reductase 1 (TrxR1): qHTS | recombinant rTrxR1, NADPH fluorescence consumption, selenite substrate | Thioredoxin reductase 1, cytoplasmic (Rattus norvegicus), O89049 | Potency, µM (titrated, usually from 114 µM), usual class: inhibitors | 1% of 390,000 active; note: nearly all actives have a fitted effect of over 65% in size
#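 Rat TrxR1 (90 nM in the dispensed reagent) was pre-reduced with 400 uM NADPH for 5 min at room temperature, then incubated with compound for 15 min. After 400 uM selenite was added, NADPH fluorescence (Ex 340/Em 450 nm) was followed for 8 min.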
# mIDH1 inhibitor: qHTS for Inhibitors of mutant isocitrate dehydrogenase 1 (IDH1): qHTS | IDH1-R132H enzyme, NADPH consumption, diaphorase/resazurin fluorescence | Potency, µM (top dose mostly 76.6 µM), usual class: inhibitors | 0.093% of 390,000 active | AID 602179, 2012; note: nearly all actives have a fitted effect of over 65% in size
#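 IDH1-R132H (0.5 ug/mL) preincubated 30 min with compound, then NADPH (0.016 mM) and alpha-KG (2 mM) added; 80 min at RT, pH 7.5. Remaining NADPH coupled via diaphorase/resazurin to fluorescence (540/590 nm); concentration-response curves normalized to no-enzyme control.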
# Sfp PPTase inh: qHTS Assay for Inhibitors of Bacillus subtilis Sfp phosphopantetheinyl transferase (PPTase) | 4'-phosphopantetheinyl transferase ffp (Bacillus subtilis), Q9F4F7 | Biochemical Sfp PPTase activity, qHTS | Potency, µM, actives largely listed as inhibitors | 3.5% of 310,000 active | AID 1490, 2009;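 note: the enzyme is Sfp with the accession as filed and its product quenches rhodamine fluorescence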
#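 Reaction rates are the 30-min fluorescence difference (ex 525, em 598 nm) in wells containing 15 nM Sfp, 5 uM rhodamine-CoA and 12.5 uM BHQ-2-YbbR at pH 7.6 with 10 mM MgCl2.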
# TrxR1 substrate: qHTS Assay for Substrates of Mammalian Selenoprotein Thioredoxin Reductase 1 (TrxR1): qHTS. AID 588456, 2011. 0.01% of 390,000 active. purified TrxR1 substrate turnover, NADPH consumption readout. Thioredoxin reductase 1, cytoplasmic (Rattus norvegicus), O89049. Potency, µM (doses to about 114 µM); note: nearly all actives have a fitted effect of over 50% in size
#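 Rat TrxR1, dispensed at 90 nM, was prereduced with 400 uM NADPH (final) for 5 min at ~22 deg C, then incubated with compound 15 min before 400 uM selenite. A first-read NADPH fluorescence drop versus no-compound background flagged substrates.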
# VDR inh: Inhibitors of the vitamin D receptor (VDR): qHTS; AID 504847, 2011; Potency, µM, actives largely listed as inhibitors; VDR-SRC2-3 peptide fluorescence polarization, 2 h; Vitamin D3 receptor (Homo sapiens), P11473; 0.93% of 400,000 active
# Target sequence (P11473 whole entry, looked up): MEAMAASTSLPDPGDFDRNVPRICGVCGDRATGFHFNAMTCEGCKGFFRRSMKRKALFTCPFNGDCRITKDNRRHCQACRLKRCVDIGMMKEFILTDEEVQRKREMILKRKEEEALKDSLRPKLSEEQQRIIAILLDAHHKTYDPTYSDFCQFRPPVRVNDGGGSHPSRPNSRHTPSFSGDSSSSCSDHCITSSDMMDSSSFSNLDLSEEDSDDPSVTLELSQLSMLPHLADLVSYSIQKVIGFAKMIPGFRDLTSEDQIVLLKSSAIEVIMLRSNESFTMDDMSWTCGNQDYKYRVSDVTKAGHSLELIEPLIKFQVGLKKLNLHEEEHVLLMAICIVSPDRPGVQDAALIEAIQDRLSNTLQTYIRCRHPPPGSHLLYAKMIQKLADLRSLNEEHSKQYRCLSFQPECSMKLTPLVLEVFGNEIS
#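 The screen uses fluorescence polarization to detect compounds that interfere with recruitment of the SRC2-3 coactivator peptide to VDR; plates are read after 2 h at room temperature.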
# PLK1 PBD block: qHTS for Inhibitors of PLK1-PDB (polo-like kinase 1 - polo-box domain): Primary Screen | Serine/threonine-protein kinase PLK1 (Homo sapiens), P53350 | Plk1 PBD binding of FITC phosphopeptide, fluorescence polarization | Potency, µM, actives largely listed as inhibitors | 2.8% of 360,000 active | AID 720504, 2013; note: series mostly up to about 57 µM; nearly all actives have a fitted effect of over 65% in size
# Hits are given with their value; - = inactive; ? = inconclusive; . = no result given; [ ] = another dose, or the depositor's remark. Only some compounds are listed: those with a hit (about 5.2% of all), similar ones and a draw of the others. Calls come from the whole dose curve; as a rule, active = well fitted curve in the direction sought with a large enough effect; inconclusive = small, poorly fitted or top-dose-only effect, or another doubt; inactive = no such curve, though single readings can be large; an effect the other way counts as inactive or inconclusive.
SMILES,TrxR1 inh,mIDH1 inhibitor,Sfp PPTase inh,TrxR1 substrate,VDR inh,PLK1 PBD block
CCOC(=O)c1cc(C#N)c(N2CCN(c3ccccn3)CC2)nc1-c1ccccc1,-,-,-,-,-,-
Cc1cc(C)n(CCc2nc(-c3cc4ccccc4o3)cs2)n1,-,-,-,-,-,-
Cc1ccc(N2C(=O)[C@@H]3[C@H](C2=O)C2CCCN2[C@@H]3C(=O)c2ccccc2)cc1 (stereo partly drawn),-,-,56µM,-,?,-
C(=N\Nc1ccc2nncn2n1)/c1ccccn1,-,-,32µM,-,-,-
COCCN(CCOC)S(=O)(=O)c1ccc(Cl)nc1,-,-,-,-,-,21µM
COc1ccccc1NS(=O)(=O)c1cc(N/C(=N/S(=O)(=O)c2ccccc2)c2ccc(F)cc2)ccc1Cl,.,-,.,.,.,-
CCS(=O)(=O)Nc1cccc(-c2cn3c(n2)SCC3)c1,-,-,-,-,-,?
COc1ccc(CCNC(=O)c2cc3c(=O)n4cccc(C)c4nc3n(Cc3ccco3)c2=N)cc1OC,-,-,-,-,-,-
C[C@H]1CN([C@@H](C)CO)S(=O)(=O)c2ccc(/C=C/c3ccccc3)cc2O[C@H]1CN(C)C(=O)NC1CCCCC1,.,-,.,.,.,-
COc1ccc(S(=O)(=O)C(C#N)c2nc3ccccc3nc2N2CCCCC2)cc1 (stereo not drawn),-,-,-,-,-,?
CC1(C)CC(=O)c2cc(NC(=O)c3ccccc3)c(=O)oc2C1,-,-,-,-,-,27µM
COc1ccc(C2(c3ccc(OC)cc3)NC(=O)N(CC(=O)NC3(C#N)CCCCC3)C2=O)cc1,-,-,.,-,-,-
Cc1ccc(OCc2ccc(C(=O)N3CCOCC3)cc2)cc1C,-[2.29 µM],-,35.5µM,-[2.29 µM],-,-
CC(=O)C1=C(O)C(=O)N(c2ccc(S(N)(=O)=O)cc2)C1c1cccc([N+](=O)[O-])c1 (stereo not drawn),-,-,-,-,-,26.7µM
Cc1ccc(Nc2ncnc3c2nnn3Cc2ccccc2)cc1,-,-,-,-,-,-
Cc1nnc(N2C(=O)C(O)=C(C(=O)c3ccco3)C2c2cccc3ccccc23)s1 (stereo not drawn),?,-,?,-,-,-
COc1ccc2nc(-c3ccccn3)[nH]c2c1,-,-,-,-,?,-
O=C(Nc1ccccc1)N1CCc2ccccc2C1,-,-,-,-,-,-
O=C1/C(=C\c2cccc([N+](=O)[O-])c2O)SC(=S)N1Cc1ccccc1,?,-,?,-,?,17µM
Cc1ccc(NS(=O)(=O)c2c(C(=O)N3CCCCCC3)c(C)n(C)c2C)cc1C,-,-,-,-,-,21.2µM
Cc1ccc(NS(=O)(=O)c2ccc(C)c(NC(=O)c3ccc(S(=O)(=O)N4CCCCCC4)cc3)c2)c(C)c1,.,-,.,.,.,-
CNc1oc(-c2ccc(C)cc2)nc1P(=O)(c1ccccc1)c1ccccc1,-,-,56µM,-,-,-
CCCC[C@]12Cc3cc(C#N)ccc3C(O1)c1c(cc(C)n(Cc3ccccc3)c1=O)O2,.,.,-,.,.,.
CCCCCCCCOc1ccccc1C(=O)Nc1ccc(C(=O)OCC[N+](C)(CC)CC)cc1,.,.,40µM,.,?,.
COc1ccccc1C(=O)Nc1ccc(-c2nc3cc(C)cc(C)c3o2)cc1,-,.,.,-,89.1µM,.
SMILES,TrxR1 inh,mIDH1 inhibitor,Sfp PPTase inh,TrxR1 substrate,VDR inh,PLK1 PBD block
CCCCC/C=C/C1=CC(=O)C[C@H](c2ccc(OC)cc2)C1,-,-,.,-,-,-
O=S(=O)(Nc1nc2ccc(S(=O)(=O)N3CCCC3)cc2s1)c1ccc(F)cc1,-,-,-,-,-,17µM
Cc1ccc(C)n1-c1ccc(C(=O)NC2CCN(Cc3ccccc3)CC2)cc1,-,-,-,-,-,-
Cc1ccc(-c2csc(NCCn3c(C)nc4cc(C(F)(F)F)ccc43)n2)cc1,-,-,.,-,-,-
CCOC(=O)c1c(-c2ccco2)csc1NC(=O)CSc1nnc(N)s1,?,-,25µM,-,-,-
COc1ccc(C(=O)N2c3ccccc3CC2C)cc1OC (stereo not drawn),-,-,-,-,-,26.7µM
Cc1ccccc1-c1nn2c(-c3ccccc3)nnc2s1,-,-,56µM,-,-,-
CCc1n[nH]c(=S)n1/N=C/c1ccccn1,-,-,50µM,-[2.29 µM],-,-
Cc1cc(/C=C2\C=Cc3ccccc32)cc(C)c1[N+](=O)[O-],20µM,.,.,-,.,.
CCC(=O)N1c2ccccc2CC1C(=O)NCCc1cc(OC)c(OC)c(OC)c1 (stereo not drawn),-,-,.,-,-,.
CCOc1ccc(-n2c(SCC(=O)N3CCc4ccccc43)nc3c([nH]c4ccccc43)c2=O)cc1,-,-,.,-,-,.
Cn1c(=O)c2c(nc(CO)n2C)n(C)c1=O,-,-,-,-,-,-
CCN1C(=O)/C(=C/C=C2\N(CC)c3cc(S(=O)(=O)N(C)C)ccc3N2c2ccccc2)SC1=S,-,52.1µM,?,-,-,-
Fc1cccc(NC(=S)NNc2ccccc2)c1,-,-,-,-,40µM,?
S=C(Nc1ccccn1)NC1CCCC1,-,-,44.7µM,-,-,-
CC(C)c1ccc(C2(C)NC(=O)N(CC(=O)NCC3COc4ccccc4O3)C2=O)cc1 (stereo not drawn),-,-,.,-,-,-
C=C(C(=O)c1ccccc1)C(NC(C)(C)C)c1ccccc1 (stereo not drawn),-[11.4 µM],-,.,-[11.4 µM],?,-
CCNc1nc(C#N)nc2c1ncn2-c1cc(F)cc(F)c1,-,.,.,-,-,.
CC[C@H](C)[C@H](NC(=O)[C@H](Cc1ccc(O)cc1)NC(=O)[C@@H](NC(=O)[C@H](CCCNC(=N)N)NC(=O)[C@@H](N)CC(=O)O)C(C)C)C(=O)N[C@@H](Cc1cnc[nH]1)C(=O)N1CCC[C@H]1C(=O)N[C@@H](Cc1ccccc1)C(=O)N[C@@H](Cc1cnc[nH]1)C(=O)N[C@@H](CC(C)C)C(=O)N[C@@H](CC(C)C)C(=O)N[C@H](C(=O)N[C@@H](Cc1ccc(O)cc1)C(=O)N[C@@H](CO)C(=O)O)C(C)C,.,.,-,.,-,.
O=C(C1CC=CCC1)N1CCN(C(=O)C2CC=CCC2)CC1 (stereo not drawn),-,-,-,-,-,30µM
COc1ccc(-c2nnc3n2-c2ccccc2SC3)cc1OC,-,-,79µM,-,-,-
